Consider 37 compounds from PubChem BioAssay (NCATS).

Experiment [1] addresses Voltage-gated inwardly rectifying potassium channel KCNH2 (Homo sapiens) (UniProt Q12809). Description: qHTS Assay for Small Molecule Inhibitors of the Human hERG Channel Activity (AID 588834).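 Further: lower thallium flux fluorescence means stronger hERG block; nearly all actives have a fitted effect of over 50% in size.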 Further: potency means the concentration at half of the fitted maximal effect. Summed up:
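Concentration-response qHTS measuring drop in thallium-sensitive dye signal. U2OS cells carrying BacMam hERG; compound exposure ~10 min, then stimulation buffer and 2 min read at 1 sec intervals.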
(In general: In qHTS, concentration-response curves come from the screen itself.)

The target in experiment [2] is Luciferin 4-monooxygenase (Photinus pyralis) (UniProt P08659). In words: Biochemical firefly luciferase enzyme assay for NPC (AID 624030).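 Further: purified P. pyralis luciferase at 10 nM with luciferin and ATP substrate; series mostly up to about 59 µM; nearly all actives have a fitted effect of over 70% in size.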 Summed up:
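Purified P. pyralis luciferase at 10 nM in 50 mM Tris Acetate (final), luminescence read within 5 minutes of enzyme addition to compounds. Activity normalised to PTC124 versus DMSO; concentration-response curves classed by r2, magnitude and activity.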

The nature of experiment [3]: S16 Schwann cell viability assay (CellTiter-Glo assay) (AID 624031).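 Further: native untransfected S16 rat Schwann cells; series mostly up to about 58 µM; nearly all actives have a fitted effect of over 70% in size.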 In a few lines: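 Counter-screen for cytotoxicity: parental S16 rat Schwann cells lacking the PMP22 reporters, treated 24 h with compound, viability from cellular ATP by CellTiter-Glo luminescence, normalized to DMSO (0%) and no-cell wells.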
The nature of experiment [4]: S16 Schwann cell PMP22 intronic element firefly luciferase assay (AID 624032). Further: nearly all actives have a fitted effect of over 30% in size. Further: potency means the concentration at half of the fitted maximal effect. Summed up:
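Rat S16 Schwann cells stably carrying firefly luciferase driven by a PMP22 intronic element, in 10% FBS, treated 24 h at 37 C. ONE-Glo luminescence normalized to PTC124 control and DMSO (0%); curves classed by r2, magnitude and activity.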

Experiment [5] can be described thus: S16 Schwann cell PMP22 intronic element beta-lactamase assay (AID 624044; calls by dose curve; further: nearly all actives have a fitted effect of over 15% in size). In a few lines: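 Rat S16 Schwann cells with beta-Lac driven by a PMP22 intronic element, compound-treated 24 h at 37 °C. LiveBLAzer FRET B/G read: 460 nm normalized to potassium clavulanate vs DMSO; 535 nm FRET as viability; concentration-effect curves classified.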

Structures are written as SMILES. Inconclusive results are not listed. Calls of active or inactive are those of the source. Unless noted, the call rests on the fitted dose curve; in most records, active means well fitted curve in the direction sought with a large enough effect; inconclusive means small, poorly fitted or top-dose-only effect, or another doubt; inactive means no such curve, though single readings can be large; an effect the other way counts as inactive or inconclusive.

Luciferin 4-monooxygenase (Photinus pyralis), sequence (P08659 whole entry, looked up): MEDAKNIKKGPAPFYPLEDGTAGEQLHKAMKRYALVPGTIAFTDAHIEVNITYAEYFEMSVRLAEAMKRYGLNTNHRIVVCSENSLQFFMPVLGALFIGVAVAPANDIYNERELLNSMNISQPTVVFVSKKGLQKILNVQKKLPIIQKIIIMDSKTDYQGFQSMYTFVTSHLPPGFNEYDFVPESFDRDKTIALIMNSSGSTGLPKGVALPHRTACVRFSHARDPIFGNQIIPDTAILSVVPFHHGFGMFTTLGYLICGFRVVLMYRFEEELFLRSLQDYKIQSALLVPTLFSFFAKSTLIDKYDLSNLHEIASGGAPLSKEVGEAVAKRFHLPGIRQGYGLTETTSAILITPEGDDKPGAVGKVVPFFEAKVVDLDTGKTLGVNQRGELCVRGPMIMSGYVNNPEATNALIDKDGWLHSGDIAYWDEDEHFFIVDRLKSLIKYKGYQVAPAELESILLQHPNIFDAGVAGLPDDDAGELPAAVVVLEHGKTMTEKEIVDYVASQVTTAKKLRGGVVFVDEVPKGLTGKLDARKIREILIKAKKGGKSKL
Voltage-gated inwardly rectifying potassium channel KCNH2 (Homo sapiens), sequence (Q12809 whole entry, looked up): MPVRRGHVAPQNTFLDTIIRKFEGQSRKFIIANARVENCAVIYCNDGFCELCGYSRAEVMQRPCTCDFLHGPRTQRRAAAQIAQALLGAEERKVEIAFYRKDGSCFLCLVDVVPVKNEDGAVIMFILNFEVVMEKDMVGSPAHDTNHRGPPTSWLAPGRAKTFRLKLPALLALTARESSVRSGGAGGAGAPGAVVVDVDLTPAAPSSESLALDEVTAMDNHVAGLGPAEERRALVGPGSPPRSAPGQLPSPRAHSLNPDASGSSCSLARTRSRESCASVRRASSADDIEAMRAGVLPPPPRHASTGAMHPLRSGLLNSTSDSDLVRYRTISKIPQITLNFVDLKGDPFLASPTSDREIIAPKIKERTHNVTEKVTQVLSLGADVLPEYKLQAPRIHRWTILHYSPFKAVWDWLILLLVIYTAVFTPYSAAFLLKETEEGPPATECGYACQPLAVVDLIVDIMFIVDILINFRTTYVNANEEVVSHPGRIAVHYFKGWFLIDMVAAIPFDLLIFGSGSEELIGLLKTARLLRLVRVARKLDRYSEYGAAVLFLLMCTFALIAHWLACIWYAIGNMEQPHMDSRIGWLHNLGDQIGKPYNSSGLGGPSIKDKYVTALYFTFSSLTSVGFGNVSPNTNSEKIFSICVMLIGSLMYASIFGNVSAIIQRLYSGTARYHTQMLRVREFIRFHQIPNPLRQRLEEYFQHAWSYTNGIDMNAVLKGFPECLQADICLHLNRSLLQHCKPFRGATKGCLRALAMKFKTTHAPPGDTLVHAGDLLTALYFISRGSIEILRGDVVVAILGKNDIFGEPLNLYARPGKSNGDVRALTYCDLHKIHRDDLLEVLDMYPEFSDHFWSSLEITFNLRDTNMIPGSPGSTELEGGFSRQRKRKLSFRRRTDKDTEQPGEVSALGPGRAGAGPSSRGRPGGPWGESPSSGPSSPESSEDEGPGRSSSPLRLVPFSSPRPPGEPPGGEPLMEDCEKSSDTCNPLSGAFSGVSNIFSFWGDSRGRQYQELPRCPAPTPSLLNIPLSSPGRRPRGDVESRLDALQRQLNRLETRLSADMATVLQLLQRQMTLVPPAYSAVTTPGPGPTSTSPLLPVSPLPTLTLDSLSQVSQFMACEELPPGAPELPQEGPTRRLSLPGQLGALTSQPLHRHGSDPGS

In the case of `CCOC(=O)C(C#N)=C(c1ccccc1)c1ccccc1`, the Potency entry in experiment [1], in experiment [2] and in experiment [3] was “inactive” in each case.
Turning to `CC(C)[N+](C)(C)CC(O)COc1cccc2ccccc12` (configuration not stated), the Potency result in experiment [1], in experiment [2], in experiment [3] and in experiment [4] was “inactive” each time.
Turning to `CN1CCN(c2c(F)cc3c(=O)c(C(=O)O)cn4c3c2SCC4)CC1`, the Potency result in experiment [1], in experiment [2], in experiment [3] and in experiment [4] was “inactive” throughout.
`FC1(F)C(F)(F)C(F)(F)C2(F)C(F)(F)C(F)(F)C(F)(F)C(F)(F)C2(F)C1(F)F` (configuration not stated): the Potency result in experiment [1], in experiment [2], in experiment [3] and in experiment [4] was “inactive” throughout.
Turning to `CC(=O)N[C@@H](CCC(=O)O)C(=O)O`, the Potency entry in experiment [1], in experiment [2], in experiment [3] and in experiment [4] was “inactive” each time.
Consider `COc1cc(O)c(C(=O)c2ccccc2)cc1S(=O)(=O)O`, for which the Potency result in experiment [1], in experiment [2] and in experiment [3] was “inactive” each time.
In the case of `O=C(Nc1ccc([N+](=O)[O-])cc1)Nc1ccc([N+](=O)[O-])cc1`, the Potency in experiment [1] was 14.1 µM (active). Further, the Potency entry in experiment [2] and in experiment [3] was “inactive” in each case.
In the case of `O=C1C(=O)c2ccccc2C(O)=C1C1CCC(c2ccc(Cl)cc2)CC1` (configuration not stated), the Potency result in experiment [1], in experiment [2] and in experiment [3] was “inactive” throughout.
Regarding `Cn1c(=O)c2[nH]c(Br)nc2n(C)c1=O`, the Potency entry in experiment [1], in experiment [2] and in experiment [3] was “inactive” each time.
In the case of `CCOCCn1c(N2CCCN(C)CC2)nc2ccccc21`, the Potency in experiment [1] is 1 µM (active). Further, the Potency result in experiment [2], in experiment [3] and in experiment [4] was “inactive” each time.
For the compound `Cc1c[nH]c2ccccc12`, the Potency result in experiment [1], in experiment [2], in experiment [3] and in experiment [4] was “inactive” in each case.
Turning to `CCOC(=O)c1ccc(N)cc1`, the Potency result in experiment [1], in experiment [2], in experiment [3] and in experiment [4] was “inactive” throughout.
Consider `OCc1ccccn1`, for which the Potency entry in experiment [1], in experiment [2], in experiment [3] and in experiment [4] was “inactive” each time.
Take `CCc1cc(Cl)c(OC)c(C(=O)NC[C@@H]2CCCN2CC)c1O`: the Potency in experiment [1] was 2.82 µM (active). In experiment [2], the Potency entry is “inactive”.
Turning to `CC(=O)Nc1ccc(OC(=O)c2ccccc2OC(C)=O)cc1`, the Potency result in experiment [1], in experiment [2] and in experiment [3] was “inactive” in each case. In addition, the Potency in experiment [4] was 32.2 µM (active).
Consider `COc1cc(NS(=O)(=O)c2ccc(N)cc2)ncn1`, for which the Potency result in experiment [1], in experiment [2], in experiment [3] and in experiment [4] was “inactive” each time.
`CCN(CC)CCOC(=O)C1(c2ccccc2)CCCC1`: the Potency entry in experiment [1], in experiment [2], in experiment [3] and in experiment [4] was “inactive” in each case.
As for `O=S(=O)(O)c1ccc(O)cc1`, the Potency result in experiment [1], in experiment [2], in experiment [3] and in experiment [4] was “inactive” each time.
Turning to `CCN(CC)CCOc1ccc2c(c1)C(=O)c1cc(OCCN(CC)CC)ccc1-2`, the Potency entry in experiment [1], in experiment [2] and in experiment [3] was “inactive” each time. Besides, in experiment [4], the Potency was 8.09 µM (active).
On to `CC(=O)O[C@]1(C(C)=O)CC[C@H]2[C@@H]3C=C(Cl)C4=CC(=O)CC[C@]4(C)[C@H]3CC[C@@]21C`, for which the Potency result in experiment [1], in experiment [2] and in experiment [3] was “inactive” each time.
`COc1ccc(CN(CCN(C)C)c2ncccn2)cc1`: the Potency result in experiment [1], in experiment [2], in experiment [3] and in experiment [4] was “inactive” throughout.
Regarding `CC(C)(Cc1c[nH]c2ccccc12)NCC(O)COc1ccccc1C#N` (configuration not stated), in experiment [1], the Potency was 2.82 µM (active). Further, the Potency entry in experiment [2] was “inactive”.
For `Cc1ncc(CO)c(C=O)c1O`, the Potency entry in experiment [1], in experiment [2], in experiment [3] and in experiment [4] was “inactive” each time.
For `CCCN(CCc1cccs1)[C@H]1CCc2c(O)cccc2C1`, in experiment [1], the Potency is 1 µM (active). The Potency entry in experiment [2] is “inactive”.
`COc1cc(C(=O)N2CCCCCCC2)cc(OC)c1OC`: the Potency result in experiment [1] and in experiment [2] was “inactive” each time.
In the case of `COc1cc(C(=S)N2CCOCC2)ccc1O`, the Potency entry in experiment [1], in experiment [2] and in experiment [3] was “inactive” each time.
For the compound `O=C1C(O)=C(O)C(=O)C(O)=C1O`, the Potency result in experiment [1], in experiment [2], in experiment [3] and in experiment [4] was “inactive” in each case.
For `Cc1cccc(C)c1NC(=O)CN1CCCC1`, the Potency entry in experiment [1], in experiment [2] and in experiment [3] was “inactive” throughout.
Take `CC(=O)NCCCCCC(=O)O`: the Potency entry in experiment [1], in experiment [2], in experiment [3] and in experiment [4] was “inactive” in each case.
In the case of `CCC(C(=O)OCCOCCN(CC)CC)c1ccccc1` (configuration not stated), the Potency entry in experiment [1], in experiment [2], in experiment [3] and in experiment [4] was “inactive” each time.
As to `CN1CCN(c2cc3c(cc2F)c(=O)c(C(=O)O)cn3-c2ccc(F)cc2)CC1`, the Potency entry in experiment [1], in experiment [2], in experiment [3] and in experiment [4] was “inactive” in each case.
`O=C(NC1CCN(CCc2c[nH]c3ccccc23)CC1)c1ccccc1`: the Potency in experiment [1] was 0.891 µM (active). Further, the Potency entry in experiment [2], in experiment [3] and in experiment [4] was “inactive” throughout.
With `CN1CCC(OC(c2ccccc2)c2ccccc2)CC1`, the Potency in experiment [1] is 4.47 µM (active). Moreover, the Potency entry in experiment [2], in experiment [3], in experiment [4] and in experiment [5] was “inactive” in each case.
`O=C1C(CCS(=O)c2ccccc2)C(=O)N(c2ccccc2)N1c1ccccc1` (configuration not stated): the Potency entry in experiment [1], in experiment [2], in experiment [3], in experiment [4] and in experiment [5] was “inactive” each time.
Consider `CC(C)Nc1cccnc1N1CCN(C(=O)c2cc3cc(NS(C)(=O)=O)ccc3[nH]2)CC1`, for which the Potency in experiment [1] was 8.91 µM (active); in experiment [4], 14.4 µM (active). Further, the Potency entry in experiment [2], in experiment [3] and in experiment [5] was “inactive” in each case.
`O=C(O)P(=O)(O)O`: the Potency entry in experiment [1], in experiment [2], in experiment [3], in experiment [4] and in experiment [5] was “inactive” throughout.
In the case of `C[C@@H](O)[C@H]1C(=O)N2C(C(=O)O)=C(S[C@@H]3CN[C@H](CNS(N)(=O)=O)C3)[C@H](C)[C@H]12`, the Potency result in experiment [1], in experiment [2], in experiment [3], in experiment [4] and in experiment [5] was “inactive” in each case.
